Reference: PubChem BioAssay (NCI)
About 83,000 compounds went through this panel and 20% of them were active in at least one assay; those are over-represented in the sample as a whole.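 Treatment: one concentration, 48 hours, 96-well format. Scoring: percent growth, with anything below 10 considered active.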 Active and inactive are the calls of the source.

These molecules were tested on SF-295 CNS (assay: NCI-60 one-dose screen, 48 h (100 = growth as untreated, 0 = no growth, -100 = all killed)). Details: 10 µM unless noted.
With `C=CCC(=O)N[C@H](/C=C/C(=O)O)Cc1ccc(-c2cc(Cl)cc(Cl)c2)cc1` the growth was 101% (inactive).
`CCN1CCN(c2cc(C)nc(N(CCCNc3ccnc4cc(Cl)ccc34)Cc3cccs3)n2)CC1` was tested, and the growth was -69.4% (active).
For `COC(=O)CCCNc1c(-c2c(O)c(O)cc3c(O)c(-c4c(C)cc5c(-c6nc7ccccn7c6NCCCC(=O)OC)c(O)c(O)cc5c4O)c(C)cc23)nc2ccccn12`, the growth was 26.4% (inactive).
For `Cn1ncc(Cl)c1-c1cc(C(=O)N[C@H](CN)Cc2ccc(F)c(F)c2)oc1Cl`, the growth was -65.8% (active).
For `O=c1[nH]c(N2CCOCC2)nc2scc(-c3ccccc3)c12`, the growth was 96.5% (inactive).
With `Cc1cc2c(-c3nc4ccccn4c3NC3CCCCC3)c(O)c(O)cc2c(O)c1-c1c(C)cc2c(-c3nc4ccccn4c3NC3CCCCC3)c(O)c(O)cc2c1O` the growth was 16.6% (inactive).
`CC(C)C1CCC(C)C(C2(C#N)C(N)=NC(N)=C2C#N)C1=O` (centres undefined) was tested, and the growth was 103% (inactive).
For `Cc1cc(N2CCCC2)nc(N(CCCNc2ccnc3cc(Cl)ccc23)Cc2ccc3c(c2)OCO3)n1`, the growth was -62% (active).
In the case of `[2H]C1([2H])[C@H](C)O[C@H](C)C([2H])([2H])N1c1ccc(NC(=O)c2cccc(-c3ccc(OC(F)(F)F)cc3)c2C)cn1`, the growth is reported as 73.3% (inactive).
`Cc1cc2c(-c3nc4ccccn4c3NC34CC5CC(CC(C5)C3)C4)c(O)c(O)cc2c(O)c1-c1c(C)cc2c(-c3nc4ccccn4c3NC34CC5CC(CC(C5)C3)C4)c(O)c(O)cc2c1O` was tested, and the growth was 1.49% (active).
In the case of `CC[C@H](Nc1ncnc2nc[nH]c12)c1nc2cccc(F)c2c(=O)n1-c1ccccc1`, the growth is reported as 57.9% (inactive).
For `COC(=O)C1=C(C(=O)OC)C23C=C(C)C1C2=C(C)C1(CC1)[C@@](C)(O)C3=O` (some centres undefined), the growth was -4% (active).
In the case of `c1ccc2c(c1)CCN(NCCN1CCCC1)C2`, the growth is reported as 98% (inactive).
With `Cc1cc(N(CCNc2ccnc3cc(Cl)ccc23)Cc2cccs2)nc(Cl)n1` the growth was -44.6% (active).
With `COc1cc(-c2nc(C(=O)Nc3ccc(C)cc3)nn2-c2ccc(F)c(F)c2)cc(OC)c1OC` the growth was 94% (inactive).
For `O=C(Cn1c(=O)ccn(CCCCCCCCOc2ccc(Br)cc2)c1=O)Nc1ccc(Oc2ccc(Cl)cc2)cc1`, the growth was 52.9% (inactive).
In the case of `Cc1ccc(-c2cc3c(SCC(=O)Nc4cc(C(F)(F)F)ccc4Cl)nccn3n2)cc1`, the growth is reported as 38.1% (inactive).
With `CCCc1cc2cc(-n3nc(C)c4c3CC(C)(C)CC4=O)cc(NC3CCC(O)CC3)c2c(=O)[nH]1` (centres undefined) the growth was -35.6% (active).
With `COc1ccc(C(=O)c2cc(OC)c(OC)c(OC)c2)cc1/C=C/C(=O)c1ccc(F)cc1` the growth was 84.3% (inactive).
In the case of `CC(C)=CCc1cc2c(cc1O)C1=C(C(=O)C3=C(C1=O)S(=O)(=O)CCN3)C(C=C(C)C)O2` (centres undefined), the growth is reported as -65.9% (active).
In the case of `CN1CCN(c2nc(NCCNc3ccnc4cc(Cl)ccc34)c3ccccc3n2)CC1`, the growth is reported as -38.7% (active).
For `COc1ccc(CCCc2c3[n+](cc4c(OC)c(OC)ccc24)CCc2cc4c(cc2-3)OCO4)cc1`, the growth was 78.9% (inactive).
With `N#Cc1cc2[nH]c3ccc(OC(F)(F)F)cc3c2oc1=O` the growth was 80.3% (inactive).
`CCN1CCN(CCCN(C[C@H]2Cc3ccccc3CN2)[C@H]2CCCc3cccnc32)CC1` was tested, and the growth was 90.7% (inactive).
For `Clc1ccc2c(NCCCNCc3ccc4c(c3)OCO4)ccnc2c1`, the growth was 59.8% (inactive).
`Cc1cc(N2CCOCC2)nc(N(CCNc2ccnc3cc(Cl)ccc23)Cc2cccs2)n1` was tested, and the growth was -54% (active).
With `CCN1CCN(c2cc(C)nc(N(CCCNc3ccnc4cc(Cl)ccc34)Cc3ccc4c(c3)OCO4)n2)CC1` the growth was -70% (active).
In the case of `COc1cc(-c2cc(-c3ccc(Nc4ccnc5cc(Cl)ccc45)cc3)nc(N3CCOCC3)n2)cc(OC)c1OC`, the growth is reported as 6.95% (active).
For `COC(=O)C1CCc2sc3ncnc(Nc4cn[nH]c4C(=O)Nc4ccc(CN5CCN(C)CC5)cc4)c3c21` (centres undefined), the growth was 26.4% (inactive).
`CO/C=C/C(=O)c1cc2cnc3c(=N)cc(NC(=O)C(C)C)c([nH]1)c23` was tested, and the growth was -51.6% (active).
In the case of `CCN1CCN(c2nc(C)cc(N(CCNc3ccnc4cc(Cl)ccc34)Cc3ccc4c(c3)OCO4)n2)CC1`, the growth is reported as -62.9% (active).
`N#CC(C#N)=NO` was tested, and the growth was 101% (inactive).
In the case of `C=CC(=O)N(C)[C@H]1C[C@H]2OC(C)(C1OC)n1c3ccccc3c3c4c(c5c6ccccc6n2c5c31)C(=O)NC4` (some centres undefined), the growth is reported as -27% (active).
In the case of `Cc1ccc(NC(=O)NC(=O)CSc2nc3ccccc3nc2C)cc1`, the growth is reported as 43.7% (inactive).
